In PubChem BioAssay (NCI):
Where “and” joins values, the source holds several entries; their conditions need not be identical. Equal values may be shown once. The panel holds about 83,000 compounds, 20% with a hit somewhere; the sample as a whole holds those more often.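 A percent growth of 40 corresponds to 60% growth inhibition; 0 means no net growth; -100 means all cells died. Active threshold: below 10.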 Calls of active or inactive are those of the source.

Legend:
Assay in all cases: NCI-60 one-dose screen, 48 h (100 = growth as untreated, 0 = no growth, -100 = all killed)
Details in all cases: 10 µM unless noted
DU-145 prostate = tested on: DU-145 prostate
K-562 leukemia = tested on: K-562 leukemia
MALME-3M melanoma = tested on: MALME-3M melanoma
MDA-MB-231 breast = tested on: MDA-MB-231 breast
RXF 393 renal = tested on: RXF 393 renal
SF-268 CNS = tested on: SF-268 CNS
SF-295 CNS = tested on: SF-295 CNS
SF-539 CNS = tested on: SF-539 CNS
UACC-257 melanoma = tested on: UACC-257 melanoma
M14 melanoma = tested on: M14 melanoma

Compound | growth (DU-145 prostate) | growth (K-562 leukemia) | growth (MALME-3M melanoma) | growth (MDA-MB-231 breast) | growth (RXF 393 renal) | growth (SF-268 CNS) | growth (SF-295 CNS) | growth (SF-539 CNS) | growth (UACC-257 melanoma) | growth (M14 melanoma)
COc1ccc(-c2ccccc2)cc1-c1c(Nc2cc(Cl)cc(Cl)c2O)c(=O)c1=O | 20.5% (inactive) | 13.5% (inactive) | -19.4% (active) | 15% (inactive) | -13% (active) | 18.3% (inactive) | -6.58% (active) | 12.7% (inactive) | 2.86% (active) | 24.6% (inactive)
COc1ccccc1/C=C1\COc2ccc(O)c(O)c2C1=O | 5.75% (active) | 2.89% (active) | 6.18% (active) | 17.4% (inactive) | 36.6% (inactive) | 32% (inactive) | 90.8% (inactive) | -23.5% (active) | 33.6% (inactive) | 29% (inactive)
O=C(/C=C/c1cccs1)Nc1ncc(Cc2ccc(Cl)c(Cl)c2)s1 | 59.5% (inactive) | 35.2% (inactive) | 53.1% (inactive) | 82.9% (inactive) | 72.8% (inactive) | 67.9% (inactive) | 30.2% (inactive) | 65.1% (inactive) | 90.8% (inactive) | 29% (inactive)
Cn1cc(-c2csc(-c3c[nH]c4ccc(F)cc34)n2)c2cnccc21 | -19.6% (active) | -55.4% (active) | -94.9% (active) | -66.7% (active) | -90.8% (active) | -25.4% (active) | -75.4% (active) | -93.7% (active) | -68.6% (active) | -87% (active)
C=C1CCC2C3(C)COC(c4ccc(NC(C)=O)cc4)OC3CCC2(C)C1C/C=C1/C(=O)OCC1O (stereo not given) | 108% (inactive) | 18.7% (inactive) | 66.6% (inactive) | 87.3% (inactive) | 62.6% (inactive) | 94% (inactive) | 25.1% (inactive) | 69.6% (inactive) | 30.5% (inactive) | 76.3% (inactive)
C=C1C(=O)O[C@H]2[C@H]1CC/C(CNS(=O)(=O)c1ccc3ccccc3c1)=C\CC[C@@]1(C)O[C@@H]21 | -85% (active) | -19.3% (active) | -22.6% (active) | 2.57% (active) | -80.8% (active) | 51.4% (inactive) | 71.2% (inactive) | 9.99% (active) | -54.4% (active) | -32.6% (active)
COc1ccc(-c2cc(-c3cc(OC)c(OC)c(OC)c3)c(C#N)c(=O)n2CCCCC(=O)O)cc1 | 98.2% (inactive) | 88% (inactive) | 114% (inactive) | 81.6% (inactive) | 99.2% (inactive) | 86.9% (inactive) | 95% (inactive) | 94.4% (inactive) | 103% (inactive) | 98% (inactive)
O=C(/C=C/c1ccc(F)cc1)Nc1ncc(Cc2ccc(F)cc2)s1 | 33% (inactive) | 14% (inactive) | 41.5% (inactive) | 75.7% (inactive) | 32.1% (inactive) | 52.3% (inactive) | 20.2% (inactive) | 22% (inactive) | 60.3% (inactive) | 19.9% (inactive)
COc1ccccc1/C=C/C(=O)/C=C/c1ccccc1OC | -11.9% (active) and -11.3% (active) | 10.9% (inactive) | -33.8% (active) and 2.49% (active) | 17.5% (inactive) and 8.92% (active) | -87.5% (active) and -89.7% (active) | 8.73% (active) and 21.3% (inactive) | 10.4% (inactive) and -31% (active) | 3.38% (active) and -29.1% (active) | -29.2% (active) and 6.89% (active) | 8.11% (active) and -49.7% (active)
CN(C)CCN1C(=O)c2c(c3c4ccccc4n4c3c3c2c2ccccc2n3C2CC(O)C(O)C4(C)O2)C1=O (stereo not given) | 16.9% (inactive) | 11.4% (inactive) | 23.5% (inactive) | 58.4% (inactive) | 29.9% (inactive) | 35.2% (inactive) | 8.95% (active) | 24.3% (inactive) | 34.7% (inactive) | 23.9% (inactive)
Cc1nc2sc(C(=O)Nc3cccc(Cl)c3C)c(N)c2cc1C(O)c1ccccc1 (stereo not given) | 10.7% (inactive) | 6.05% (active) | 50.2% (inactive) | 15.3% (inactive) | 46.2% (inactive) | 24% (inactive) | 26.9% (inactive) | 0.0688% (active) | 57% (inactive) | 7.42% (active)
N=C(N)SCc1c2ccccc2c(CSC(=N)N)c2ccccc12 | 63.9% (inactive) | 35.3% (inactive) | 71.3% (inactive) | 103% (inactive) | 99.7% (inactive) | 55.5% (inactive) | 66.7% (inactive) | 84% (inactive) | 119% (inactive) | 68.4% (inactive)
CCCCCCCCCCCCCCCCCCn1cc(COc2ccc(C=O)cc2)nn1 | 92.4% (inactive) | 85.9% (inactive) | 106% (inactive) | 110% (inactive) | 113% (inactive) | 93.7% (inactive) | 98.7% (inactive) | 98.5% (inactive) | 109% (inactive) | 92.8% (inactive)
CCOC(=O)c1cc2c(n1Cc1cc(OC)cc(OC)c1Br)-c1nc(NC(C)=O)sc1CCC2 | 89.3% (inactive) | 81.4% (inactive) | 122% (inactive) | 74.7% (inactive) | 61% (inactive) | 67.1% (inactive) | 76.4% (inactive) | 85.6% (inactive) | 53% (inactive) | 84.9% (inactive)
Clc1nccc2c(-c3csc(-c4c[nH]c5ccc(Br)cc45)n3)c[nH]c12 | 29% (inactive) | 3.99% (active) | 8.43% (active) | 14.4% (inactive) | -14.8% (active) | 55.6% (inactive) | -10.3% (active) | 15.3% (inactive) | -48.9% (active) | -34.3% (active)
CCCCCCCC/C=C\CCCCCCCCOc1ccccc1CC(=O)NCC[N+]1(C)CCOCC1 | 85.3% (inactive) | 56.9% (inactive) | 100% (inactive) | 80.1% (inactive) | 24.7% (inactive) | 66.8% (inactive) | 67.6% (inactive) | 91.3% (inactive) | 83.8% (inactive) | 75.6% (inactive)
Cc1ccc(-c2nc(C#N)c(S(=O)(=O)N(C)C)o2)cc1 | 103% (inactive) | 12.3% (inactive) | 52.6% (inactive) | 88.1% (inactive) | 105% (inactive) | 104% (inactive) | 100% (inactive) | 102% (inactive) | 94.8% (inactive) | 64.3% (inactive)
O=C1C=CC(=O)N1c1ccc2ccccc2c1 | 94.4% (inactive) and 99.5% (inactive) | 47% (inactive) and 35.5% (inactive) | 69.4% (inactive) and 30.9% (inactive) | 111% (inactive) and 96.5% (inactive) | 83.3% (inactive) and 102% (inactive) | 100% (inactive) and 105% (inactive) | 112% (inactive) and 99% (inactive) | 108% (inactive) and 93.6% (inactive) | 92.5% (inactive) and 91.1% (inactive) | 91.1% (inactive) and 103% (inactive)
COc1ccc(CCNC(=O)COc2cc3c(Nc4ccc(F)c(Cl)c4)ncnc3cc2OC)cc1OC | 58% (inactive) | 112% (inactive) | 86.9% (inactive) | 94.4% (inactive) | 96% (inactive) | 85.7% (inactive) | 98.1% (inactive) | 103% (inactive) | 110% (inactive) | 101% (inactive)
Cc1cc(N2CCN(CC(=O)Nc3ccc4c(ccn4Cc4ccccc4)c3)CC2)nc(N2CCCCCC2)n1 | 71.5% (inactive) | 14.8% (inactive) | 18.2% (inactive) | 28.2% (inactive) | 28.7% (inactive) | 72.9% (inactive) | 44.4% (inactive) | 69.4% (inactive) | 42.8% (inactive) | -7.84% (active)
Cc1ccc(/C=C/c2c(C(=O)/C=C/c3ccccc3)c(C)nc3ccccc23)cc1 | 12.8% (inactive) | 8.62% (active) | -1.88% (active) | 30.8% (inactive) | -3.35% (active) | 54.1% (inactive) | 31.9% (inactive) | -23.2% (active) | 12.3% (inactive) | 17.6% (inactive)
O=C(Nc1ccc(Cl)c(Cl)c1)Nc1ccc(Cl)c(Cl)c1 | -94.8% (active) and 21.1% (inactive) | -33.4% (active) and 12.4% (inactive) | -16.1% (active) | -91.1% (active) and 24.1% (inactive) | -88.2% (active) and 58.8% (inactive) | -80.7% (active) and 31.9% (inactive) | -11.8% (active) | -83.3% (active) and 51.1% (inactive) | -81.9% (active) and 50% (inactive) | -85.7% (active) and 33.4% (inactive)
